Reference: ChEMBL document CHEMBL3433997, “St. Jude Leishmania screening dataset” (2016)

Assays:
Type in all cases: functional
[1] = biological target: Solute carrier family 2, facilitated glucose transporter member 1 (Homo sapiens) (UniProt P11166); test: ST_JUDE_LEISH: Cytotoxicity at 2uM final concentration against transgenic Leishmania Mexicana promastigotes LmGLUT1 that are glucose transport deficient and complemented with the human glucose transporter GLUT1. Activity is measured by DNA content using SYBR green in vitro
[2] = biological target: Hexose transporter 1 (Plasmodium falciparum) (UniProt O97467); test: ST_JUDE_LEISH: Cytotoxicity at 2uM final concentration against transgenic Leishmania Mexicana promastigotes LmPfHT that are glucose transport deficient and complemented with the Plasmodium falciparum hexose transporter. Activity is measured by DNA content using SYBR green in vitro
[3] = biological target: Glucose transporter (Leishmania mexicana) (UniProt O61059); test: ST_JUDE_LEISH: Cytotoxicity at 2uM final concentration against transgenic Leishmania Mexicana promastigotes LmGT2 that are glucose transport deficient and complemented with the L. Mexicana glucose transporter 2. Activity is measured by DNA content using SYBR green in vitro

Solute carrier family 2, facilitated glucose transporter member 1 (Homo sapiens), sequence (P11166 whole entry): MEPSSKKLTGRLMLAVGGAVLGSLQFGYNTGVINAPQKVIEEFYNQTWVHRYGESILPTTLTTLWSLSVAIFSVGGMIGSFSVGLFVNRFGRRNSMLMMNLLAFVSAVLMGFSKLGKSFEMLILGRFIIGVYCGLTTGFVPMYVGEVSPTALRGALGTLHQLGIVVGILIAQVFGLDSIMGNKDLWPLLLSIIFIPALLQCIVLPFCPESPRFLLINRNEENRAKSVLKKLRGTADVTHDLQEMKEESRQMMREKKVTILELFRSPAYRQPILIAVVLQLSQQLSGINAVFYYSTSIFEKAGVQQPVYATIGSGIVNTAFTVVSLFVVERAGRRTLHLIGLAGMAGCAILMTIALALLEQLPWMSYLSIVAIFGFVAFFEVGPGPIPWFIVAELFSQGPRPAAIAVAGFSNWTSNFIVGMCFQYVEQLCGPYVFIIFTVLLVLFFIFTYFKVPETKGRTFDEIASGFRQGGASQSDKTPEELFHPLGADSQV

Compound | inhibition [1] [%] | inhibition [2] [%] | inhibition [3] [%]
COc1ccc(-c2ccccc2CNC2Cc3ccccc3C2)cc1S(=O)(=O)NCCN1CCCC1 | 2.56 | 0.5 | 2.53
CC(Nc1cc(-c2ccccn2)nc(-c2ccccn2)n1)c1ccccc1 (stereo not drawn) | 23.4 | 12.8 | 17.5
O=C(/C=C/c1ccc(Cl)c(Cl)c1)NCCCCCN1CCC(CCNC(=O)C2(c3ccc(Cl)cc3)CC2)CC1 | 16.5 | 6.12 | 3.58
COc1ccc(CNc2nc(NCCc3ccccc3)c3cc(OC)c(OC)cc3n2)cc1OC | 3.4 | 3.46 | 2.54
Cc1cccc2nc(-c3ccc(-c4ccc(NC(=O)Nc5cccc(C#N)c5)cc4)cc3)[nH]c12 | 9.74 | 6.91 | 7.39
CCn1c(C=Cc2cc(Br)ccc2O)nc2ccccc2c1=O | -1.02 | 0.39 | 0.51
CC(C)CCN(Cc1cncn1Cc1cccc(Cl)c1)C(=O)c1cncc(-c2ccccc2)c1 | 5.13 | 6 | 5.78
Cc1cccc2c(/C=C/C(=O)NC3CCC(CCN4CCc5ccc(C#N)cc5CC4)CC3)c[nH]c12 (stereo not drawn) | 10.1 | 8.44 | 7.58
CCNc1cc(C(=O)N[C@@H](Cc2ccccc2)[C@H](O)CNCCc2ccccc2)cc(N2CCCC2=O)c1 | 0.28 | 1.31 | 0.88
O=C(O)/C=C/c1cccc(F)c1F | 1.29 | 1.5 | 2.66
CN(C)c1cccc2c(S(=O)(=O)Nc3cccc(CCN4CCC(N5CCCCC5)CC4)c3)cccc12 | 0.3 | -3.51 | -0.34
CS(=O)(=O)c1ccc(CNCc2cccc(-c3cccc(-c4nc5cc(C(F)(F)F)ccc5[nH]4)c3)c2)cc1 | 5.54 | 5.92 | 3.97
COCCCNc1sc(S(=O)(=O)c2ccccc2)nc1S(=O)(=O)c1ccc(C)cc1 | -0.53 | -2.3 | 1.51
N=C(N)Nc1ccc(OCCCCCOc2ccc(NC(=N)N)cc2)cc1 | 13.7 | 20.2 | 0.71
CCCc1cc(C(C)=O)ccc1OCCCON1C(=N)N=C(N)NC1(C)C | 22.1 | 29.3 | 20.5
CCOC(=O)NCCSC(C)(C)[C@H](NC(=O)[C@H](Cc1cc2ccccc2s1)[C@H](CC)N(O)C=O)C(=O)Nc1nccs1 | 0.32 | 0.28 | -0.04
O=C(NCCc1ccccc1)[C@H](Cc1ccccc1)Nc1ccnc(NCC2CCCCC2)n1 | -0.55 | 2.47 | 0.61
FC(F)(F)c1ccc2[nH]c(-c3ccc(-c4cccc(CNCc5ccccc5)c4)s3)nc2c1 | 2.04 | 0.97 | 1.82
CC1CCCCN1CCCNc1ncc2c(-c3ccc(NC(=O)Nc4cc(C(F)(F)F)ccc4F)c(F)c3)nn(C)c2n1 (stereo not drawn) | 1.38 | -0.99 | 0.83
O=C(NC1CCCCC1)N(Cc1ccccc1-c1ccc(CNCCc2ccccc2)cc1)C1CCN(Cc2ccccc2)CC1 | 4.39 | 3.18 | -0.58
COc1cc(N)c(Cl)cc1C(=O)NCC1CCN(c2nc(C)cc(C)n2)CC1 | 1.37 | 0.61 | -0.76
Cc1cc(NC(=O)Nc2ccc3nccc(N4CCN(C)CC4)c3c2)ccc1Br | -0.1 | 1.48 | 1.15
COc1ccc(-n2c(=O)c3c(n4c(SC(C)C)nnc24)-c2ccccc2CC32CCCCC2)cc1 | 1.32 | 1.21 | 0.1
c1ccc2[nH]c(-c3ccc(-c4ccc(CNCC5CCCO5)cc4)s3)nc2c1 (stereo not drawn) | 5.5 | 4.61 | 5.42
CN(C)Cc1ccc(-c2ccc3c(Nc4ccc(Oc5ccccc5)cc4)ccnc3c2)o1 | 0.83 | 0.83 | 2.26
CN1CCCC(CN2CCN(Cc3ccc(-c4ccc(-c5nc6cc(F)ccc6[nH]5)cc4)cc3)CC2)C1 (stereo not drawn) | 2.18 | 4.45 | 2.38

Compound | inhibition [1] [%] | inhibition [2] [%] | inhibition [3] [%]
CC(=O)Nc1nc(C(=O)Nc2cccc(-c3cccc(-c4nc5ccccc5[nH]4)c3)c2)cs1 | 12 | 15.6 | 6.57
O=C(Nc1cccc(CN2CCN(C(=O)c3cccc(F)c3)CC2)c1)c1cccs1 | 0.66 | 1.04 | -0.67
Oc1cccc(-c2nc(-c3ccccc3)c(-c3ccc(Oc4ccc(-c5[nH]c(-c6cccc(O)c6)nc5-c5ccccc5)cc4)cc3)[nH]2)c1 | 1.24 | 2.89 | 1.33
C=C[C@H]1CN(CCCCCCC)CC[C@H]1C[C@@H](Cc1ccnc2ccc(OC)cc12)OC(=O)[C@](OC)(c1ccccc1)C(F)(F)F | 0.1 | -0.32 | -3.72
CN(CC1CCC(NC(=O)/C=C/c2ccc(Cl)c(Cl)c2)CC1)C1CCC(c2c[nH]c3ccccc23)CC1 (stereo not drawn) | -0.25 | 0.8 | 2.15
Cc1[nH]c(C)c(-c2ccc(OCCOc3ccc(C(F)(F)F)cn3)cc2)c(=O)c1Br | -0.58 | 1.5 | -1.93
C=C(C)Cn1cc(C2CCN(CCCCNC(=O)c3sc(-c4ccc(Cl)cc4Cl)nc3CO)CC2)c2ccccc21 | -1.31 | -1.73 | 0.05
CC(C)(CNC(=O)[C@@H]1CCCN(CCOc2ccc(Cl)cc2)C1)c1nc(-c2ccc(Cl)c(O)c2)c(-c2ccncc2)[nH]1 | -1.34 | 2.16 | 0.11
CC(=O)Nc1ccc2[nH]cc(C3CCN(CC4CCC(NC(=O)/C=C/c5ccccc5Cl)CC4)CC3)c2n1 (stereo not drawn) | 6.86 | 5.52 | 6.59
Cc1cc(N[C@@H](Cc2ccccc2)C(=O)NCCOc2ccccc2)nc(NCCc2ccccn2)n1 | 6.81 | 6.41 | 3.94
CN1CCCc2cc(NC(=O)C=Cc3ccc(-c4ccc(F)cc4F)o3)ccc2C1 | 6.23 | 5.24 | 8.04
CC1CN(c2nc(NCCc3ccc(O)cc3)nc(NCc3ccccc3-c3ccc(C(F)(F)F)cc3)n2)CC(C)N1 (stereo not drawn) | 4.25 | 4.62 | 6.55
O=c1cc(NCCCNCc2cc3ccc(Br)cc3s2)[nH]c2ccccc12 | -0.97 | -0.27 | 0.6
COc1ccc2c(c1)CCCC2NCCCCNC(=O)c1ccc(NC(=O)c2ccc(Cl)cc2)cc1 (stereo not drawn) | 1.92 | 0.37 | 0.82
COc1ccc(N2C(N)=NC(N)=NC2(C)C)cc1 | 1.65 | 3.07 | 2.77
Cc1cc(C)c2cc(CNCCCNc3nc4ccccc4[nH]3)[nH]c2c1 | 1.11 | 0.15 | 2.91
Cc1ccc(C(=O)N2CCc3cc4nccc(N5CCN6CCC[C@H]6C5)c4cc32)cc1 | 1.81 | 0.6 | 1.55
CCOc1ccc(-c2nonc2NC(=O)CC(C)C)cc1OCC | -0.61 | -0.84 | -1.25
COCCN1CCC(N(CC2(O)CCN(c3ccc(C(F)(F)F)cc3)CC2)C(=O)Cn2c(SCc3cccc(F)c3F)cc(=O)c3ccccc32)CC1 | -0.38 | 0.65 | 0.85
CNC(=O)c1cnc(Nc2ccc(OCC(O)CN(C)C)cc2)nc1Nc1cccc(Br)c1 (stereo not drawn) | 11.4 | 11.1 | 9.84
COc1ccc(NC(=O)[C@H](CC(C)C)Nc2cc(C)nc(NCc3ccccc3C)n2)cc1 | 1.76 | 2.18 | 0.33
CN1CCN(c2cc3c(cc2Br)CCN3C(=O)Nc2ccc(-c3cnc4ccccc4c3)cc2)CC1 | 107 | 100 | 109
COc1cccc(C2(c3cccc(OC)c3)N=C(N)N(CCCc3ccccc3)C2=O)c1 | -0.49 | -0.23 | -2.44
CCn1cc(CN2C(=O)C(c3ccccc3)(c3ccccc3)N=C2N)cn1 | 1.83 | 2 | -1.54
CC(C)COc1ccc(Cl)cc1Cc1nc(-c2nc3ccc(CN4CCN(C)CC4)cc3[nH]2)co1 | 8.24 | 7.62 | 7.58
